Counter-ions that a name gives are not always drawn.
Experiments:
Conditions in all cases: incubation time: 27 h, anaerobic, 37 °C;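 for the amine columns active = adjusted P below 0.05 in both replicates with a change the same way and a mean fold change under 0.8 or over 1.25; inactive = the rest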
[1] = system: Clostridium sporogenes DSM 1664; experiment: growth (OD595) fold change vs plate DMSO controls (fold change (ratio)); higher = more growth
Summary of the method: (§1)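 Shaken 96-well cultures in mGAM, grown anaerobically for 27 h at 37 °C, were read at 595 nm. OD came from blank-subtracted readings, corrected for background with 20 µM compound solutions in water and scaled by a calibration factor of 5. Growth is the fold change versus the plate's median DMSO control. Values average 2 biological replicates, and any fold change above 1.5 is NA.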

Escherichia coli IAI1 [2] = experiment: as above
Summary of the method: as §1

[3] = system: Klebsiella aerogenes DSM 30053; experiment: as above
Summary of the method: as §1

[4] = system: Ruminococcus gnavus DSM 108212; experiment: as above
Summary of the method: as §1

[5] = system: Klebsiella aerogenes DSM 30053; experiment: fold change of Histamine concentration vs plate DMSO controls (fold change (ratio)); higher = more amine produced, active = hit call of the paper (significant change in both replicates, either direction)
Summary of the method: (§2)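 Using LC–triple-quadrupole MS with dynamic MRM, amines were quantified against external calibration curves and corrected for drift within each batch. Samples were whole anaerobic mGAM cultures of four gut strains, grown 27 h at 37 °C from OD 0.1 before 1:1 dilution, extracted with cold acetonitrile/methanol containing 0.1% formic acid and centrifuged. Compounds were present at 20 µM final (sweeteners at 50 µM final). The numbers are fold changes versus plate DMSO controls, each the mean of 2 biological replicates.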

[6] = system: Clostridium sporogenes DSM 1664; experiment: fold change of Tryptamine concentration vs plate DMSO controls (fold change (ratio)); higher = more amine produced, active = hit call of the paper (significant change in both replicates, either direction)
Summary of the method: as §2

[7] = system: Ruminococcus gnavus DSM 108212; experiment: as above
Summary of the method: as §2

Escherichia coli IAI1 [8] = experiment: fold change of Putrescine concentration vs plate DMSO controls (fold change (ratio)); higher = more amine produced, active = hit call of the paper (significant change in both replicates, either direction)
Summary of the method: as §2

[9] = system: Klebsiella aerogenes DSM 30053; experiment: as above
Summary of the method: as §2

Escherichia coli IAI1 [10] = experiment: fold change of Cadaverine concentration vs plate DMSO controls (fold change (ratio)); higher = more amine produced, active = hit call of the paper (significant change in both replicates, either direction)
Summary of the method: as §2

[11] = system: Klebsiella aerogenes DSM 30053; experiment: as above
Summary of the method: as §2

[12] = system: Ruminococcus gnavus DSM 108212; experiment: fold change of 2-Phenylethylamine concentration vs plate DMSO controls (fold change (ratio)); higher = more amine produced, active = hit call of the paper (significant change in both replicates, either direction)
Summary of the method: as §2

Structure (SMILES)	growth [1]	growth (Escherichia coli IAI1 [2])	growth [3]	growth [4]	fold change of Histamine concentration [5]	fold change of Tryptamine concentration [6]	fold change of Tryptamine concentration [7]	fold change of Putrescine concentration (Escherichia coli IAI1 [8])	fold change of Putrescine concentration [9]	fold change of Cadaverine concentration (Escherichia coli IAI1 [10])	fold change of Cadaverine concentration [11]	fold change of 2-Phenylethylamine concentration [12]
COc1ccc(C(=O)NCc2cccnc2)cc1C(=O)NCc1cccnc1 [Picotamide monohydrate] (20 µM)	0.983	0.972	0.998	0.842	1.07 (inactive)	1.06 (inactive)	0.926 (inactive)	0.989 (inactive)	1.05 (inactive)	0.962 (inactive)	1.02 (inactive)	0.866 (inactive)
N=C(N)N/N=C/c1c(Cl)cccc1Cl [Guanabenz acetate] (20 µM)	0.918	0.923	0.914	1.48	1.02 (inactive)	1.03 (inactive)	1.02 (inactive)	0.979 (inactive)	0.99 (inactive)	1.01 (inactive)	0.973 (inactive)	1.02 (inactive)
O=C(O)Cc1cc(I)c(Oc2ccc(O)c(I)c2)c(I)c1 [Tiratricol] (20 µM)	0.903	1.07	1.04	0.808	1.04 (inactive)	0.592 (active)	0.827 (inactive)	1.05 (inactive)	1.01 (inactive)	1.03 (inactive)	1.01 (inactive)	0.884 (inactive)
CC(=O)SCC(Cc1ccccc1)C(=O)NCC(=O)OCc1ccccc1 (stereo not drawn) [Racecadotril] (20 µM)	1.06	1	0.986	0.929	0.978 (inactive)	0.941 (inactive)	1.01 (inactive)	0.991 (inactive)	0.991 (inactive)	0.985 (inactive)	0.999 (inactive)	0.954 (inactive)
N=C(N)NCCN1CCCCCCC1 [Guanethidine sulfate] (20 µM)	1.13	0.988	1.1	0.933	0.834 (inactive)	1.07 (inactive)	1.1 (inactive)	0.97 (inactive)	0.953 (inactive)	0.9 (inactive)	1.04 (inactive)	1.11 (inactive)
Nc1nc(=S)c2ncn([C@@H]3O[C@H](CO)[C@@H](O)[C@H]3O)c2[nH]1 [Thioguanosine] (20 µM)	0.927	0.951	1.03	0.773	0.953 (inactive)	0.981 (inactive)	0.955 (inactive)	0.479 (inactive)	1.01 (inactive)	0.903 (inactive)	1.03 (inactive)	0.925 (inactive)
C/C(O)=C(\C#N)C(=O)Nc1ccc(C(F)(F)F)cc1 [Teriflunomide] (20 µM)	0.938	1.02	1.01	0.966	1.01 (inactive)	0.946 (inactive)	1 (inactive)	1.07 (inactive)	1.02 (inactive)	1.09 (inactive)	0.998 (inactive)	1.04 (inactive)
CC1(C)[C@@H](O[C@H]2O[C@H](C(=O)O)[C@@H](O)[C@H](O)[C@H]2O[C@@H]2O[C@H](C(=O)O)[C@@H](O)[C@H](O)[C@H]2O)CC[C@]2(C)[C@H]3C(=O)C=C4[C@@H]5C[C@@](C)(C(=O)O)CC[C@]5(C)CC[C@@]4(C)[C@]3(C)CC[C@@H]12 [Glycyrrhizic acid] (50 µM)	0.971	0.995	1.07	1.07	0.865 (inactive)	0.966 (inactive)	1.05 (inactive)	1.02 (inactive)	0.992 (inactive)	1.05 (inactive)	1.03 (inactive)	1.1 (inactive)
Cc1cc(=O)oc2cc(O)ccc12 [Hymecromone] (20 µM)	1.23	1.04	0.98	1.02	1.04 (inactive)	1.06 (inactive)	0.953 (inactive)	1 (inactive)	1.01 (inactive)	0.999 (inactive)	0.994 (inactive)	0.95 (inactive)
C[C@]12C[C@H](O)[C@H]3[C@@H](CCC4=CC(=O)CC[C@@]43C)[C@@H]1CC[C@@H]2C(=O)CO [Corticosterone] (20 µM)	0.994	1.05	1.07	1.11	0.992 (inactive)	0.971 (inactive)	0.998 (inactive)	1.05 (inactive)	0.99 (inactive)	1.01 (inactive)	1 (inactive)	1.04 (inactive)
CN1CCc2c(c3ccccc3n2Cc2ccccc2)C1 [Mebhydroline 1,5-naphtalenedisulfonate] (20 µM)	0.931	0.967	1.04	0.742	1.01 (inactive)	1.05 (inactive)	0.911 (inactive)	0.987 (inactive)	0.991 (inactive)	0.982 (inactive)	1.01 (inactive)	0.898 (inactive)
CC1=Nc2ccc(Cl)cc2S(=O)(=O)N1 [Diazoxide] (20 µM)	1.06	1.01	0.986	1.21	1.1 (inactive)	1.09 (inactive)	1.16 (inactive)	0.991 (inactive)	1.06 (inactive)	0.943 (inactive)	1.1 (inactive)	1.35 (active)
CC1c2cccc(O)c2C(O)=C2C(=O)C3(O)C(O)=C(C(N)=O)C(=O)C(N(C)C)C3C(O)C21 (stereo not drawn) [Doxycycline hydrochloride] (20 µM)	0.0027	0.0209	0.241	0.613	0.459 (inactive)	0.0313 (active)	0.225 (active)	0.219 (active)	0.659 (active)	0.412 (active)	0.724 (active)	0.288 (active)
CCN(CC)CCOCCOC(=O)C(CC)(CC)c1ccccc1 [Oxeladin citrate] (20 µM)	1.05	0.997	1	1.01	0.957 (inactive)	1.01 (inactive)	0.889 (inactive)	1.01 (inactive)	1.02 (inactive)	1.01 (inactive)	0.994 (inactive)	0.865 (inactive)
CCCC(CCC)C(=O)O [Valproic acid] (20 µM)	1.23	1.01	0.99	0.931	0.977 (inactive)	1.07 (inactive)	1.11 (inactive)	0.943 (inactive)	0.971 (inactive)	0.999 (inactive)	0.999 (inactive)	1.1 (inactive)
O=C1c2c(O)cccc2Cc2cccc(O)c21 [Anthralin] (20 µM)	1.07	0.981	1.03	0.95	1.05 (inactive)	1.1 (inactive)	0.996 (inactive)	1.02 (inactive)	1.01 (inactive)	0.992 (inactive)	0.999 (inactive)	0.91 (inactive)
COc1cc([S+](C)[O-])ccc1-c1nc2cccnc2[nH]1 (stereo not drawn) [Sulmazole] (20 µM)	0.885	0.999	0.98	1.1	0.922 (inactive)	0.944 (inactive)	1.19 (inactive)	0.951 (inactive)	0.952 (inactive)	1.02 (inactive)	1.05 (inactive)	1.38 (inactive)
Nc1ccn([C@@H]2O[C@H](CO)[C@@H](O)C2(F)F)c(=O)n1 [Gemcitabine] (20 µM)	0.371	0.338	0.294	0	1.07 (inactive)	0.969 (inactive)	0.641 (active)	0.969 (inactive)	1.01 (inactive)	1.02 (inactive)	0.999 (inactive)	0.753 (inactive)
Cc1cc2nc3ccc(=[N+](C)C)cc-3sc2cc1N [Tolonium chloride] (20 µM)	0.823	0.559	0.55	0.0958	0.959 (inactive)	1 (inactive)	0.972 (inactive)	0.979 (inactive)	1 (inactive)	1.05 (inactive)	0.984 (inactive)	0.959 (inactive)
Cn1c(=O)c2c(ncn2CC(O)CO)n(C)c1=O (stereo not drawn) [Diprophylline] (20 µM)	0.915	1.02	0.992	0.783	1.03 (inactive)	0.964 (inactive)	0.971 (inactive)	1.02 (inactive)	1.01 (inactive)	0.98 (inactive)	1 (inactive)	0.99 (inactive)
CC1CCc2cc(F)cc3c(=O)c(C(=O)O)cn1c23 (stereo not drawn) [Flumequine] (20 µM)	0.015	0.0532	0.404	0.706	0.301 (active)	0.0425 (active)	0.989 (inactive)	0.679 (active)	1.13 (inactive)	0.209 (active)	0.975 (inactive)	0.952 (inactive)
Nc1nc(=O)c2nc(CNc3ccc(C(=O)N[C@@H](CCC(=O)O)C(=O)O)cc3)cnc2[nH]1 [Folic acid] (20 µM)	0.939	1.08	0.988	0.783	0.93 (inactive)	1.04 (inactive)	0.955 (inactive)	1.05 (inactive)	0.997 (inactive)	0.98 (inactive)	1.01 (inactive)	0.928 (inactive)
C[C@]12CCC(=O)C=C1CC[C@@H]1[C@@H]2C(=O)C[C@@]2(C)[C@H]1CC[C@]2(O)C(=O)CO [Cortisone] (20 µM)	1.15	0.978	1	1.23	0.991 (inactive)	0.974 (inactive)	1.01 (inactive)	1 (inactive)	1 (inactive)	0.994 (inactive)	1.01 (inactive)	1.03 (inactive)
CCn1nc(C(=O)O)c(=O)c2cc3c(cc21)OCO3 [Cinoxacin] (20 µM)	0.547	0.0392	0.544	1.06	0.506 (active)	0.724 (active)	1 (inactive)	0.749 (inactive)	1.06 (inactive)	1.61 (active)	1.01 (inactive)	1 (inactive)
